PHOSPHO1 inh – blocks human PHOSPHO1 phosphatase activity. Q8TCT1. recombinant PHOSPHO1, absorbance phosphatase assay. inhibition, % at 13.3 µM. 1.1% of 290,000 active; in the data active means inhibition above about 60%
TMEM16A inh – blocks the mouse calcium-activated chloride channel TMEM16A. Q8BHY3. HEK293 TMEM16A/YFP iodide influx fluorescence, ionomycin. normalized B-score (activity score, 25-100; higher = stronger inhibition) at 10 µM. 1.2% of 310,000 active;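 active means ratio plate-corrected score three or more library SD toward inhibition, starting fluorescence score within five deviations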;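 further: score derived from kinetic fluorescence span divided by baseline fluorescence per well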
CHT inh – inhibits the human high affinity choline transporter. Q9GZV3. CHT-expressing cells, membrane potential dye, choline response; stronger effect = lower value. B-score at 10 µM. 0.86% of 310,000 active. AID 488975;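 active means B-score over 3 SD under the library average, and starting fluorescence ratio not unusually high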;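 further: choline stimulus applied at its EC90 after an EC20 pre-addition; B-score computed on integrated fluorescence ratio after choline addition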
HDAC3 inh – human HDAC3 inhibition; recombinant HDAC3, fluorogenic peptide/trypsin coupled, fluorescence; inhibition, % at 8.3 µM; 0.15% of 320,000 active; in the data active means inhibition above about 26%, passing the limit was not always enough; inconclusive means no clear call, values can overlap the other calls
Target sequence (O15379 whole entry, looked up): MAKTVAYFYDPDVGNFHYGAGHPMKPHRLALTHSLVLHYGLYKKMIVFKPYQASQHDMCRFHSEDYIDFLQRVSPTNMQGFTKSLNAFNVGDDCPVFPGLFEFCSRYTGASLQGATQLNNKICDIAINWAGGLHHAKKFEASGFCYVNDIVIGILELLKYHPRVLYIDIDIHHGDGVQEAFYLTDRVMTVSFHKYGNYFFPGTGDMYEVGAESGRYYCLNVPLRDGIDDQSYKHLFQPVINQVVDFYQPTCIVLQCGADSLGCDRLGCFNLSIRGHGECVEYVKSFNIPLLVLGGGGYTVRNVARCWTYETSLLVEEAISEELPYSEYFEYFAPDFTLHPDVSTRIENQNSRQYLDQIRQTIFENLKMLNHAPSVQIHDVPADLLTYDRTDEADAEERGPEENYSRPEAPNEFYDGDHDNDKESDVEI
TMEM16A act – activators or potentiators of mouse TMEM16A chloride channel. AID 623877. HEK293 TMEM16A/YFP-H148Q/I152L, iodide quench fluorescence; stronger effect = lower value. 0.3% of 340,000 active. B-score at 10 µM;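 active means fluorescence-ratio B-score plate-corrected deviation score at least 3 library SD below zero, with starting fluorescence score within 5 deviations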;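 further: channel opened by trigger with iodide after compound preincubation; score built on the fluorescence ratio of max minus min over baseline; more negative score means more quench and so TMEM16A activation or potentiation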
CHT allo act – allosteric activators of human choline transporter CHT; Q9GZV3; CHT-expressing cells, membrane potential dye, choline EC20; stronger effect = higher value; LV-AA mutant CHT in HEK293 cells; B-score at 10 µM; 0.49% of 310,000 active; AID 488977;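 active means initial fluorescence not abnormally high and integrated response B-score, plate-corrected, over 3 SD above library mean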
CHT activ conf – confirmation of human choline transporter (CHT) activators | activation, % at 10 µM | 91% of 2,500 active | shares compounds with CHT allo act | AID 504833 | CHT-expressing cells, membrane potential dye fluorescence (FDSS); % of choline EC20–EC90 response window; HEK293 expressing CHT LV-AA mutant; choline added at its EC20;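 active means primary screen active, with duplicate mean activation above negative control mean plus 3 SD, cut at about 11% in these data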
HEK293 MP dye – activity in parental HEK293 cells lacking CHT. shares compounds with CHT allo act. 62% of 2,500 active. AID 623908. ratio readout change at 10 µM, hits read low. membrane potential dye fluorescence (FDSS); measured after EC20 choline addition;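 active means duplicate-averaged ratio beyond 3 SD from buffer wells, up or down, though filed actives are nearly all decreases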
Of the large screens only hits and unclear results are named; the others gave an inactive call (follow-up assays come after a bar, where shown). A selection: hits, their analogues and other compounds. The true share with any hit is near 3.2%.

c1ccc2c(N3CCCCC3)nc(N3CCOCC3)nc2c1	CHT allo act 6.7 | CHT activ conf 40 | HEK293 MP dye -44
COc1ccccc1NC(=O)COC(=O)C1CC(=O)N(c2ccc3c(c2)OCCO3)C1 (centres undefined)	none (no result: PHOSPHO1 inh, TMEM16A inh, CHT inh, CHT allo act)
CCCCNC(=S)N(C)/N=C/c1c(F)c(F)c(F)c(F)c1F	CHT allo act 6.5 | CHT activ conf 17 | HEK293 MP dye inactive
Cc1ccc(-c2nc3ccccc3c(=O)n2Cc2ccccc2)cc1	none
O=C(Cn1c2ccccc2c2nc3n(c(=O)c21)CCS3)N1CCCC1	none
COc1ccc2c(c1)c(C(=O)CN1CCC3(CC1)OCCO3)c(C)n2C	PHOSPHO1 inh 97, CHT allo act 6.4 | CHT activ conf 15 | HEK293 MP dye -41
COCCNc1cc(C)c(C#N)c2nc3ccccc3n12	none | CHT activ conf 24 | HEK293 MP dye -49
CCCCCOc1ccc(Br)cc1/C(C)=N/NC1=NCCN1	CHT allo act 8.7 | CHT activ conf 55 | HEK293 MP dye inactive
COc1ccc(-n2nc3c(N4CCC(C(=O)N5CCC(C)CC5)CC4)nnc(C)c3c2C)cc1	none
Cc1ccnc2nc(C(=O)Nc3ccc(S(=O)(=O)N4CCCC4)cc3)nn12	CHT allo act 9.9 | CHT activ conf 27 | HEK293 MP dye -21
COCCCNc1ncnc2ccc(C)cc12	none | CHT activ conf 18 | HEK293 MP dye -34
CCN1CCN(C(=O)C(=O)c2cn(CC(=O)N(CC)CC)c3ccccc23)CC1	none | CHT activ conf 44 | HEK293 MP dye inactive
CCOC(=O)C1=C(COC(=O)C2CC(=O)N(CCc3ccccc3)C2)NC(=O)NC1C (centres undefined)	none (no result: PHOSPHO1 inh, TMEM16A inh, CHT inh, CHT allo act)
CCOC(=O)[C@@H]1[C@H]2COc3ccc(Br)cc3[C@@H]2N2C(=O)N(c3ccccc3)C(=O)[C@@]12C	CHT allo act 8.7 | CHT activ conf 20 | HEK293 MP dye inactive
CC1(C)CC(=O)C2=C(C1)OC(N)=C(C#N)C2c1ccccc1 (centres undefined)	none
COc1ccc(C2=NN(C(=O)CCCC(=O)O)C(c3cccs3)C2)cc1OC (centres undefined)	none
O=C1CC2(CCN(C(=O)c3ccccc3Cl)CC2)Oc2ccccc21	none (no result: PHOSPHO1 inh) | CHT activ conf inactive | HEK293 MP dye inactive
Cc1cc(C)n2nc(C(=O)Nc3ccc4c(c3)OCO4)nc2n1	CHT allo act 7.6 | CHT activ conf 30 | HEK293 MP dye -35
CCN(CC)C(=O)C(=O)c1cn(CCOc2ccccc2)c2ccccc12	none | CHT activ conf inactive | HEK293 MP dye inactive
Cc1nc(Nc2ccc3c(c2)OCCO3)c2oc3ccccc3c2n1	none
CC1CCN(Cc2cc(=O)oc3cc4c(cc23)CCCC4)CC1	none
CC(=O)Nc1ccc(NC(=O)COC(=O)CCCc2c[nH]c3ccccc23)cc1	none (no result: PHOSPHO1 inh)
CCOC(=O)C1=C(Cc2ccc(C)cc2)C(=O)c2ccccc2C1=O	none (no result: TMEM16A act)
COC(=O)c1ccc2c(c1)C(C)(C)C(/C=C/c1ccc(OC)c(OC)c1OC)=[N+]2C	CHT allo act 6.5 | CHT activ conf 59 | HEK293 MP dye -65
O=C(CN1C(=O)NC2(CCCC2)C1=O)c1ccc(Cl)s1	none (no result: PHOSPHO1 inh)
Cc1ccc2c(CN3CCN(CCO)CC3)cc(=O)oc2c1C	CHT allo act 8.9 | CHT activ conf 54 | HEK293 MP dye -59
COc1ccc2c(c1)c(C(=O)CN1CCCCC1)c(C)n2C	none (no result: PHOSPHO1 inh) | CHT activ conf 44 | HEK293 MP dye -51
CCN(CC)C(=O)CCCOc1ccc(Cl)cc1Cl	none
Cc1cccc(N2CCN(S(=O)(=O)c3cccs3)CC2)c1C	none
CCn1c(=O)cc(SCC(=O)N2CCOCC2)c2ccccc21	none
Cc1nn(-c2ccccn2)c2nc(-c3cccs3)cc(C(=O)NCc3ccco3)c12	none | CHT activ conf 19 | HEK293 MP dye inactive
Cc1ccc(C(C(=O)NC2CCCC2)N(Cc2ccco2)C(=O)CCC(=O)Nc2cc(C)on2)cc1 (centres undefined)	CHT allo act 6.4 | CHT activ conf inactive | HEK293 MP dye inactive
CSCc1ccc(C(=O)N2CCCC(Nc3ccc4c(c3)OCCO4)C2)o1 (centres undefined)	none
COc1cc(Nc2c3c(nc4ccccc24)CCCC3)cc(OC)c1OC	none | CHT activ conf 45 | HEK293 MP dye -49
Cc1cc(N2CCCN(C)CC2)nc2cc(Cl)ccc12	none | CHT activ conf 35 | HEK293 MP dye -50
O=C(CSc1nnc2scc(-c3ccccc3)n12)c1ccc2c(c1)OCCO2	none
Cc1ccc(NCC(=O)N=Nc2c(O)n(C)c3ccccc23)cc1	none
CC1(C)C2CC[C@]3(C)C(CC=C4[C@@H]5C[C@@](C)(CO)[C@@H]6C[C@@]5(CC[C@]43C)C(=O)O6)[C@@]2(C)CC[C@@H]1O (some centres undefined)	none (no result: PHOSPHO1 inh, TMEM16A act)
COCCCNC(=O)CCc1ccccc1	none
COc1cc(C)c(/C=C(\C#N)C(=O)Nc2ccc(C)cc2)cc1C(C)C	none (no result: HDAC3 inh)
CCOc1ccc(/C=C2\SC(=S)N(CCC(=O)Nc3ccc(C(=O)O)cc3)C2=O)cc1	none
COc1ccccc1-c1oc2ccccc2c1-c1ccccc1OC	none (no result: PHOSPHO1 inh, TMEM16A inh, CHT inh, CHT allo act)
O=C(c1ccccc1F)N(Cc1ccc2c(c1)OCO2)Cc1cc2cc3c(cc2n2nnnc12)OCO3	none | CHT activ conf 15 | HEK293 MP dye inactive
Cc1cc(C)n2c(Nc3ccc4c(c3)OCCO4)c(-c3ccccc3)nc2n1	CHT allo act 11 | CHT activ conf 14 | HEK293 MP dye -34
CC(=O)c1ccc(NC(=O)c2ccc3c(=O)n4c(nc3c2)CCCCC4)cc1	none
O=C(OCC(=O)N(CCc1ccccc1)Cc1ccccc1)c1ccccc1O	CHT allo act 6.5 (no result: PHOSPHO1 inh) | CHT activ conf 38 | HEK293 MP dye inactive
COc1ccc(Cc2nc(-c3ccc(-n4cccc4)cc3)no2)cc1	none
CC(=O)c1cccc(NC(=O)c2cc3ccccn3n2)c1	none | CHT activ conf 35 | HEK293 MP dye -27
CCc1cccc(OCCn2nc(C(=O)O)c3ccccc3c2=O)c1	none | CHT activ conf 30 | HEK293 MP dye inactive

From PubChem
